Laboratory results reported in ChEMBL document CHEMBL1157539, “Thousands of chemical starting points for antimalarial lead identification” (Nature, 2010).

Assays:
Plasmodium falciparum = test: GSK_TCMDC: Inhibition of Plasmodium falciparum 3D7 in whole red blood cells, using parasite LDH activity as an index of growth. Test compounds present at 2uM; assay type: functional
HepG2 = test: GSK_TCMDC: Percent inhibition of human HepG2 cell line. Test compounds present at 10uM.; assay type: functional

CN(C)Cc1ccc(CNC2CCN(Cc3ccccc3Cl)CC2)cc1.O=C(O)C(F)(F)F
Inhibition (Plasmodium falciparum): 82%
Inhibition (HepG2): 23%

Cl.O=C(NCCCCN1CCC(c2ccc3c(c2OCCCO)CCCC3)CC1)c1ccc(-c2ccc(C(F)(F)F)cc2)c(CO)c1
Inhibition (Plasmodium falciparum): 95%
Inhibition (HepG2): 66%

CC(C)CN1C(=O)C(c2ccc(F)c(F)c2)=C(O)C1c1ccccc1 (centres undefined)
Inhibition (Plasmodium falciparum): 94%
Inhibition (HepG2): 0%

Cc1cc2c(cc1C(F)(F)F)N(C(=O)Nc1ccc(C(=O)NCCN3CCCC3)cc1)CC2
Inhibition (Plasmodium falciparum): 100%
Inhibition (HepG2): 10%

CC(=O)Nc1cccc(Nc2c3ccccc3nc3ccccc23)c1
Inhibition (Plasmodium falciparum): 82%
Inhibition (HepG2): 31%

O=C(c1ccccc1)N1CCC[C@](CCCN2CCN(c3ccccc3O)CC2)(c2ccc(Cl)c(Cl)c2)C1
Inhibition (Plasmodium falciparum): 80%
Inhibition (HepG2): 16%

CC1(C)C(=O)N=C2C1=C(O)C(=O)c1ccccc12
Inhibition (Plasmodium falciparum): 93%
Inhibition (HepG2): 0%

Cc1ccc(-c2cnc3[nH]cc(-c4ccc(C(=O)O)c(C)c4)c3c2)cc1C.O=C(O)C(F)(F)F
Inhibition (Plasmodium falciparum): 96%
Inhibition (HepG2): 37%

CC(=O)Nc1ccc(CN2CCc3ccc(NS(=O)(=O)c4ccc(-c5cccc(C(F)(F)F)c5)cc4)cc3CC2)s1
Inhibition (Plasmodium falciparum): 82%
Inhibition (HepG2): 23%

Cc1ccccc1Oc1ccc(Nc2ccnc(Nc3cccc(C(N)=O)c3)n2)cc1C(F)(F)F.Cl
Inhibition (Plasmodium falciparum): 81%
Inhibition (HepG2): 9%

O=C(O)CCSc1ncnc2[nH]cnc12
Inhibition (Plasmodium falciparum): 100%
Inhibition (HepG2): 7%

COc1cccc(-c2nc(Nc3ccncc3)c3ncn(C)c3n2)c1.O=C(O)C(F)(F)F
Inhibition (Plasmodium falciparum): 94%
Inhibition (HepG2): 14%
